Test [1] has as its target Glucocorticoid receptor (Homo sapiens) (UniProt P04150). Nature of the test: qHTS assay for small molecule agonists of glucocorticoid receptor signaling (AID 588532; active = well fitted curve in the direction sought with a large enough effect in the signal ratio, with a control signal flat; the % refers to the signal ratio;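 note: 100% = dexamethasone at 0.1 µM and 0% = DMSO only wells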). To be noted: HeLa MMTV-bla, beta-lactamase ratio, agonist, 18 h; stronger effect = higher value; percent of dexamethasone control, DMSO zero. The essentials:
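Cells were plated and rested 3-5 h at 37 C, compounds were added in titration and incubated 18 h, then CCF4 substrate was loaded for 2 h at RT before reading blue/green fluorescence. EC50 came from Hill-equation fitting.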
(In general: In qHTS, concentration-response curves come from the screen itself.)

For test [2] the target is unchanged. The test can be described thus: qHTS assay for small molecule antagonists of glucocorticoid receptor signaling (AID 588533; active = well fitted inhibition curve with a large enough effect in the signal ratio, with a control signal flat, not every such curve was filed as active; the % refers to the signal ratio; note: % is set by controls: 0 for no effect and ±100 for the full control effect). The settings on record: HeLa MMTV-bla, GRE beta-lactamase ratio, antagonist mode, 18 h; series mostly up to 76.8 µM. The gist of the method:
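Antagonist-mode qHTS: compound titrations added to GRE-bla HeLa cells, then dexamethasone 2 nM final; 18 h, 37 C. CCF4 FRET fluorescence normalized to dexamethasone and DMSO; IC50 from Hill fit.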

Test [3] in a line: qHTS assay for small molecule antagonists of peroxisome proliferator-activated receptor delta signaling (AID 588535; active = well fitted inhibition curve with a large enough effect in the signal ratio, with a control signal flat, not every such curve was filed as active; the % refers to the signal ratio;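 for max response: cells co-treated with a PPAR-delta agonist as stimulator during compound exposure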). The settings on record: HEK293T PPARd-UAS-bla, beta-lactamase FRET ratio, 18 h; 460 nm channel. The essentials: (§1)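 Antagonist-mode beta-lactamase reporter (GeneBLAzer PPAR-delta-UAS-bla) in HEK293T cells, 2% charcoal/dextran FBS, 4000 cells/well. Compound titrations, 18 h at 37 C; CCF4 ratio read, IC50 and efficacy from Hill fits.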

Test [4] has as its target Peroxisome proliferator-activated receptor delta (Homo sapiens) (UniProt Q03181). Described as above. The settings on record: HEK293T PPARd-UAS-bla, beta-lactamase FRET ratio, 18 h; series mostly up to 76.7 µM. The essentials:
as §1

Test [5] deals with Peroxisome proliferator-activated receptor gamma (Homo sapiens) (UniProt P37231). The test can be described thus: qHTS assay for small molecule agonists of peroxisome proliferator-activated receptor gamma signaling (AID 588536; active = well fitted curve in the direction sought with a large enough effect in the signal ratio, with a control signal flat, not every such curve was filed as active; the % refers to the signal ratio;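 note: 0% = DMSO basal wells and 100% = rosiglitazone at 2 µM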). To be noted: HEK293 PPARg-UAS-bla, beta-lactamase ratio, 16 h, percent of rosiglitazone response, DMSO as zero; series mostly up to 76.7 µM. The essentials:
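Ratiometric blue/green fluorescence (405 nm excitation; 460 and 530 nm emission) from CCF4-loaded HEK293 reporter cells serves as signal. Exposure to test compounds lasts 16 h at 37 C in medium containing 1% charcoal/dextran-treated serum.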

The target is the same in test [6]. Nature of the test: qHTS assay for small molecule antagonists of peroxisome proliferator-activated receptor gamma signaling (AID 588537; active = well fitted inhibition curve with a large enough effect in the signal ratio, with a control signal flat, not every such curve was filed as active; the % refers to the signal ratio;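 note: reporter cells co-stimulated with 50 nM rosiglitazone agonist during compound treatment; % of control where 0% means no effect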). The settings on record: HEK293 PPARg-UAS-bla, beta-lactamase ratio, antagonist mode; series mostly up to 76.8 µM. The gist of the method: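 PPARγ-UAS-bla HEK293 cells (3000/well) in 1% charcoal/dextran-stripped FBS are treated with compound, then stimulated with 50 nM rosiglitazone for 16 h at 37 °C. Read-out is CCF4 β-lactamase fluorescence after 2 h at RT. IC50 comes from Hill fits normalised to rosiglitazone and DMSO.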

Test [7] concerns the target Vitamin D3 receptor (Homo sapiens) (UniProt P11473). The test can be described thus: qHTS assay for small molecule antagonists of vitamin D receptor signaling (AID 588541; calls by dose curve;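 note: receptor activated by calcitriol during compound treatment; % is set by controls: 0 for no effect and ±100 for the full control effect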). The settings on record: HEK293T VDR-UAS-bla, beta-lactamase ratio, antagonist mode; series mostly up to 76.7 µM. The essentials: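 VDR-UAS-bla HEK293T cells in 2% charcoal-stripped FBS were stimulated with 1-alpha,25-dihydroxyvitamin D3 (3 nM final) plus compound for 16 h at 37 C. The beta-lactamase CCF4 readout was normalized to 50 nM agonist and DMSO, and Hill fits gave IC50.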

Test [8] has the same target. The test can be described thus: qHTS assay for small molecule agonists of vitamin D receptor signaling (AID 588543; calls by dose curve;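 note: 0% = DMSO basal and 100% = reference agonist control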). The settings on record: HEK293T VDR-UAS-bla, beta-lactamase ratio, 16 h; series mostly up to 76.8 µM. The essentials:
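β-lactamase reporter, VDR-UAS-bla HEK293T, agonist mode. Cells plated 5 h at 37 °C, compound titration 16 h at 37 °C, CCF4 dye 2 h RT, ratio 460/530 nm. Hill fit → EC50, efficacy vs 50 nM 1α,25-(OH)2D3.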

Test [9] can be described thus: qHTS assay for small molecule agonists of retinoid X receptor alpha signaling (AID 588544; calls by dose curve;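 for activation: 0% = DMSO basal wells and 100% = reference agonist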). The settings on record: HEK293T RXRa-UAS-bla, beta-lactamase reporter, 18 h; 530 nm emission.
The target in test [10] is Retinoic acid receptor RXR-alpha (Homo sapiens) (UniProt P19793). The test is described as above. The settings on record: HEK293T RXRa-UAS-bla, beta-lactamase reporter, 18 h; series mostly up to 76.7 µM.
Test [11] is described as follows: qHTS assay for small molecule antagonists of retinoid X receptor alpha signaling (AID 588546; active = well fitted inhibition curve with a large enough effect in the signal ratio, with a control signal flat, not every such curve was filed as active; the % refers to the signal ratio;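 note: cells stimulated with 9-cis-retinoic acid as agonist; % is set by controls: 0 for no effect and ±100 for the full control effect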). To be noted: HEK293T RXRa-UAS-bla, beta-lactamase ratio, antagonist mode; measured here: W530 green channel, cytotoxicity proxy. The gist of the method: (§2)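 Beta-lactamase reporter inhibition, read as CCF4 fluorescence ratio (ex 405, em 460/530 nm) after 2 h at RT. HEK293T UAS-bla cells, 2500/well, were stimulated with 9-cis-RA at 500 or 100 nM final alongside test compound for 18 h at 37 C.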

The target of test [12] is Retinoic acid receptor RXR-alpha (Homo sapiens) (UniProt P19793). The test is described as above. To be noted: HEK293T RXRa-UAS-bla, beta-lactamase ratio, antagonist mode. The essentials:
as §2

Test [13] concerns the target Thyroid hormone receptor beta (Homo sapiens) (UniProt P10828). The test can be described thus: qHTS assay for small molecule antagonists of thyroid hormone receptor beta signaling (AID 588547; active = well fitted inhibition curve with a large enough effect in the signal ratio, with a control signal flat, not every such curve was filed as active; the % refers to the signal ratio;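 note: cells stimulated with 0.4 nM T3 agonist during compound exposure; % is set by controls: 0 for no effect and ±100 for the full control effect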). To be noted: TR-UAS-bla HEK293, beta-lactamase ratio, antagonist mode, 18 h. The gist of the method:
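TR-UAS-bla GripTite HEK293 cells in 2% charcoal/dextran FBS medium; compounds 0.59 nM to 92 uM with T3 at 0.4nM final, 18 h at 37 C. Beta-lactamase read by CCF4 fluorescence (460/530 nm); Hill fits gave IC50 and efficacy.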

Test [14] addresses Voltage-gated inwardly rectifying potassium channel KCNH2 (Homo sapiens) (UniProt Q12809). Nature of the test: qHTS Assay for Small Molecule Inhibitors of the Human hERG Channel Activity (AID 588834).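 Note: lower thallium flux fluorescence means stronger hERG block; nearly all actives have a fitted effect of over 50% in size.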 Note: potency is the fitted concentration of half-maximal effect. The settings on record: U2OS BacMam hERG, FluxOR thallium flux fluorescence; series mostly up to 46.1 µM. The essentials: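 Concentration-response qHTS measuring drop in thallium-sensitive dye signal. U2OS cells carrying BacMam hERG; compound exposure ~10 min, then stimulation buffer and 2 min read at 1 sec intervals.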

Test [15] deals with Luciferin 4-monooxygenase (Photinus pyralis) (UniProt P08659). Nature of the test: Biochemical firefly luciferase enzyme assay for NPC (AID 624030).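 Note: purified P. pyralis luciferase at 10 nM with luciferin and ATP substrate; 0% = DMSO and -100% = full luciferase inhibition by PTC124 control; nearly all actives have a fitted effect of over 70% in size.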 The settings on record: purified P. pyralis luciferase, luminescence, 5 min; series mostly up to 58.6 µM. The gist of the method: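 Purified P. pyralis luciferase at 10 nM in 50 mM Tris Acetate (final), luminescence read within 5 minutes of enzyme addition to compounds. Activity normalised to PTC124 versus DMSO; concentration-response curves classed by r2, magnitude and activity.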

A short description of test [16]: S16 Schwann cell viability assay (CellTiter-Glo assay) (AID 624031).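 Note: native untransfected S16 rat Schwann cells; cellular ATP luminescence as a viability measure; plate controls were DMSO-treated cells for no effect and cell-free wells for full effect; nearly all actives have a fitted effect of over 70% in size.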 The settings on record: S16 rat Schwann cells viability, 24 h; series mostly up to 57.5 µM. The gist of the method:
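Parental S16 cells, 24 h compound, 37 °C. ATP-luminescence viability; DMSO = 0% activity, empty wells as reference; curves classified by fit quality and efficacy.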

Test [17] can be described thus: S16 Schwann cell PMP22 intronic element firefly luciferase assay (AID 624032).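 Note: plate controls were DMSO for no effect and PTC124 positive control mean for full effect; nearly all actives have a fitted effect of over 30% in size.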 The settings on record: S16 rat Schwann cells, PMP22 element FLuc, 24 h; series mostly up to 57.5 µM. The essentials:
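Rat S16 Schwann cells stably carrying firefly luciferase driven by a PMP22 intronic element, in 10% FBS, treated 24 h at 37 C. ONE-Glo luminescence normalized to PTC124 control and DMSO (0%); curves classed by r2, magnitude and activity.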

Test [18] concerns the target Glutaminase kidney isoform, mitochondrial (Homo sapiens) (UniProt O94925). The test can be described thus: qHTS for Inhibitors of Glutaminase (GLS): LOPAC Validation (AID 624146).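 Note: glutamate product detected by oxidase and peroxidase coupled Amplex red fluorescence gain; % is set by controls: 0 for no effect and ±100 for the full control effect; nearly all actives have a fitted effect of over 60% in size.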 To be noted: glutaminase enzyme activity inhibition; series mostly up to 46.1 µM. The gist of the method: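 Enzyme dispensed in phosphate buffer (45 mM, pH 8.2, 0.02% Tween-20), compounds pinned in, then 1 mM L-glutamine solution and the glutamate oxidase–HRP–Amplex Red mix added; fluorescence read immediately and again after 30 min at room temperature.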

Test [19] is described as follows: qHTS of Trypanosoma Brucei Inhibitors: LOPAC Validation (AID 624147). Note: 0% is about no effect. To be noted: purified enzyme assay, luminescence, 45 min; series mostly up to 57.5 µM. The gist of the method:
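Readout: single end-point luminescence (Kinase-Glo Plus, 10 min). Reaction conditions were TbPYK/substrate plus 130 uM ADP, 45 min at RT, pH 7.2 TEA buffer. No-enzyme wells served as controls, and data were normalized before concentration-response fitting.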

Test [20] can be described thus: S16 Schwann cell PMP22 intronic element beta-lactamase assay (AID 624044; calls by dose curve;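 note: 0% = DMSO and -100% = potassium clavulanate positive control; nearly all actives have a fitted effect of over 15% in size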). To be noted: S16 rat Schwann cells, PMP22 element beta-lactamase FRET, 24 h; series mostly up to 38.3 µM. The gist of the method:
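Rat S16 Schwann cells with beta-Lac driven by a PMP22 intronic element, compound-treated 24 h at 37 °C. LiveBLAzer FRET B/G read: 460 nm normalized to potassium clavulanate vs DMSO; 535 nm FRET as viability; concentration-effect curves classified.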

Structures are written as SMILES. Several values for one entry are separate records, joined by “and”; a condition that tells them apart may be missing. Equal entries are not always repeated. Results filed as inconclusive are left out. Activity calls are given as the source filed them. Unless noted, calls come from the whole dose curve; as a rule, active = well fitted curve in the direction sought with a large enough effect; inconclusive = small, poorly fitted or top-dose-only effect, or another doubt; inactive = no such curve, though single readings can be large; an effect the other way counts as inactive or inconclusive.

Sequence of Peroxisome proliferator-activated receptor delta (Homo sapiens) (Q03181 whole entry, looked up): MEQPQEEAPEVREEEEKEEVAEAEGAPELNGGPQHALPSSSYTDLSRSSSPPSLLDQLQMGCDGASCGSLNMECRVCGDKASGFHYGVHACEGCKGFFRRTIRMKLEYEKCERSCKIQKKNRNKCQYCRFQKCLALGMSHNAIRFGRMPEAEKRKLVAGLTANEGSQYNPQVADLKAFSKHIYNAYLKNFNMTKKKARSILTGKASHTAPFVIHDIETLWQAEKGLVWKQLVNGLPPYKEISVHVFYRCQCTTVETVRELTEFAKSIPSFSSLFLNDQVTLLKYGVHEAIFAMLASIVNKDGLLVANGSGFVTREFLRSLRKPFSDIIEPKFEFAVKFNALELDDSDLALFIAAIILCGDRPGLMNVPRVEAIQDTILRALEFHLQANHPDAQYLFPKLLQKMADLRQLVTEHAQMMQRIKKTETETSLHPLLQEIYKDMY
Sequence of Peroxisome proliferator-activated receptor gamma (Homo sapiens) (P37231 whole entry, looked up): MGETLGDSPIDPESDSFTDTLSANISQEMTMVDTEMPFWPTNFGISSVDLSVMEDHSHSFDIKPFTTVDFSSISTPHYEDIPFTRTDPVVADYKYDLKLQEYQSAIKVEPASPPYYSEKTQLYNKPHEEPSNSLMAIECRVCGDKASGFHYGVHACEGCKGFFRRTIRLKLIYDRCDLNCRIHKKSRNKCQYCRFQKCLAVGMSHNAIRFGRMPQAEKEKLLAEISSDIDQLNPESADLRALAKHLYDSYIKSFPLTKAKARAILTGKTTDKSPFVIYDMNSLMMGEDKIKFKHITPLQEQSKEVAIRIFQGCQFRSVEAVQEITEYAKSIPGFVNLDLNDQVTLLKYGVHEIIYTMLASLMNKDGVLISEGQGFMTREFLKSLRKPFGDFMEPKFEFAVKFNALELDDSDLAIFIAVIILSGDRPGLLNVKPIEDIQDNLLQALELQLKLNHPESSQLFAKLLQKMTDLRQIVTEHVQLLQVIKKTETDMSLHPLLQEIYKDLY
Sequence of Luciferin 4-monooxygenase (Photinus pyralis) (P08659 whole entry, looked up): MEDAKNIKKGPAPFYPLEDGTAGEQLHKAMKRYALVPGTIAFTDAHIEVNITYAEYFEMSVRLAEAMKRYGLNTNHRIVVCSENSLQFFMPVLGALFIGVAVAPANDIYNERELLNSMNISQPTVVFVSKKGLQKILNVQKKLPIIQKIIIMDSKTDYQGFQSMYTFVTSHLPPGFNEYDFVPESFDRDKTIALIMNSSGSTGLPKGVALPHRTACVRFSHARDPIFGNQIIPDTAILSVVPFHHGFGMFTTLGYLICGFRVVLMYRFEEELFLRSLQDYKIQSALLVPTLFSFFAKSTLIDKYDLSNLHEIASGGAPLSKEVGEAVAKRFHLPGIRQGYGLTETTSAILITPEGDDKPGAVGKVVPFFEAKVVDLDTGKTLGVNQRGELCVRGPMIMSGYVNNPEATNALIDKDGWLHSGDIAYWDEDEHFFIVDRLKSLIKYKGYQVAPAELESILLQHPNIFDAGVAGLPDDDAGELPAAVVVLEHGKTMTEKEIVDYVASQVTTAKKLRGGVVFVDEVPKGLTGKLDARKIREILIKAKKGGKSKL
Sequence of Retinoic acid receptor RXR-alpha (Homo sapiens) (P19793 whole entry, looked up): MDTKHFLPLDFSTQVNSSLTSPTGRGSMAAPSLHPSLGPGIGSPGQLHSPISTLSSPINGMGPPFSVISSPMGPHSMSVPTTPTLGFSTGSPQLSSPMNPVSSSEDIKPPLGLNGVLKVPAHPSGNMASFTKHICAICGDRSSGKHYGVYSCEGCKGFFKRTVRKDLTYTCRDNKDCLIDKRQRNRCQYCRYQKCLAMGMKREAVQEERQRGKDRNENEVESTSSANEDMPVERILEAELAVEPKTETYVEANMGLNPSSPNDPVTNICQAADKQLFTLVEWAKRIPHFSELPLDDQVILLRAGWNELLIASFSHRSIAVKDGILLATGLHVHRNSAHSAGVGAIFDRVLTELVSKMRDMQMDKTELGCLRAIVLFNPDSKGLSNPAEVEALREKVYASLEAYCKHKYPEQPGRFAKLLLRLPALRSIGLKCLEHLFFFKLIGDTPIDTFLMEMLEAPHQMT
Sequence of Thyroid hormone receptor beta (Homo sapiens) (P10828 whole entry, looked up): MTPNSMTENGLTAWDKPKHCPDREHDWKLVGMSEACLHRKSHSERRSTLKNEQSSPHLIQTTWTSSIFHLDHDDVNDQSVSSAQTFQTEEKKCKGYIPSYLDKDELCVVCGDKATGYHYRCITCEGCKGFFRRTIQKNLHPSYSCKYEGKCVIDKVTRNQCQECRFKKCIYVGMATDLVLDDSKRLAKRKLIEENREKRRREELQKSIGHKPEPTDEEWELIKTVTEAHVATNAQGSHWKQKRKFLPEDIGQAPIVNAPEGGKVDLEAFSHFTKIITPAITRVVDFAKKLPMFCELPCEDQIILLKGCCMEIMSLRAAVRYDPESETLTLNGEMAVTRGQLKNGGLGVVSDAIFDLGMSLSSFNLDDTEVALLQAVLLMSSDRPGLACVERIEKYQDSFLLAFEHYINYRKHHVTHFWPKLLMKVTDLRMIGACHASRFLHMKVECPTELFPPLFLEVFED
Sequence of Glutaminase kidney isoform, mitochondrial (Homo sapiens) (O94925 whole entry, looked up, canonical isoform): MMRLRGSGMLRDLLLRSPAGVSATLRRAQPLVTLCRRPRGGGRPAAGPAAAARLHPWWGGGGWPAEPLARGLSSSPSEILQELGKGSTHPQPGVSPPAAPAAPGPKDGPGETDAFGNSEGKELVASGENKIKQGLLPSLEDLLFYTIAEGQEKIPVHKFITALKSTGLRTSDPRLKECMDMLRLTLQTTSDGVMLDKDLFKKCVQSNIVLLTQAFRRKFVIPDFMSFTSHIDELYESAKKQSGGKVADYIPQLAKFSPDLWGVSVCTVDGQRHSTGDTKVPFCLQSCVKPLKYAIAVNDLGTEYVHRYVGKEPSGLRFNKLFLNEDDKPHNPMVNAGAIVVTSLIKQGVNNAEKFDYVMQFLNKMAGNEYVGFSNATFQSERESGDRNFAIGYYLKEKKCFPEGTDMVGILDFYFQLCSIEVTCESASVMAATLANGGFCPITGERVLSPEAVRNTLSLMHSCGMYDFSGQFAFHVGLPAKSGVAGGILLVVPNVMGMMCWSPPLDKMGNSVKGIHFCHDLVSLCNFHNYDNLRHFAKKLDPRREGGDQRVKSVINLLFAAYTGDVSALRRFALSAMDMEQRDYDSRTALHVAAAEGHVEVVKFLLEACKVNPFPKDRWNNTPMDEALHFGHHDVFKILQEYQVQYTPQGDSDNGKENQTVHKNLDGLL
Sequence of Voltage-gated inwardly rectifying potassium channel KCNH2 (Homo sapiens) (Q12809 whole entry, looked up): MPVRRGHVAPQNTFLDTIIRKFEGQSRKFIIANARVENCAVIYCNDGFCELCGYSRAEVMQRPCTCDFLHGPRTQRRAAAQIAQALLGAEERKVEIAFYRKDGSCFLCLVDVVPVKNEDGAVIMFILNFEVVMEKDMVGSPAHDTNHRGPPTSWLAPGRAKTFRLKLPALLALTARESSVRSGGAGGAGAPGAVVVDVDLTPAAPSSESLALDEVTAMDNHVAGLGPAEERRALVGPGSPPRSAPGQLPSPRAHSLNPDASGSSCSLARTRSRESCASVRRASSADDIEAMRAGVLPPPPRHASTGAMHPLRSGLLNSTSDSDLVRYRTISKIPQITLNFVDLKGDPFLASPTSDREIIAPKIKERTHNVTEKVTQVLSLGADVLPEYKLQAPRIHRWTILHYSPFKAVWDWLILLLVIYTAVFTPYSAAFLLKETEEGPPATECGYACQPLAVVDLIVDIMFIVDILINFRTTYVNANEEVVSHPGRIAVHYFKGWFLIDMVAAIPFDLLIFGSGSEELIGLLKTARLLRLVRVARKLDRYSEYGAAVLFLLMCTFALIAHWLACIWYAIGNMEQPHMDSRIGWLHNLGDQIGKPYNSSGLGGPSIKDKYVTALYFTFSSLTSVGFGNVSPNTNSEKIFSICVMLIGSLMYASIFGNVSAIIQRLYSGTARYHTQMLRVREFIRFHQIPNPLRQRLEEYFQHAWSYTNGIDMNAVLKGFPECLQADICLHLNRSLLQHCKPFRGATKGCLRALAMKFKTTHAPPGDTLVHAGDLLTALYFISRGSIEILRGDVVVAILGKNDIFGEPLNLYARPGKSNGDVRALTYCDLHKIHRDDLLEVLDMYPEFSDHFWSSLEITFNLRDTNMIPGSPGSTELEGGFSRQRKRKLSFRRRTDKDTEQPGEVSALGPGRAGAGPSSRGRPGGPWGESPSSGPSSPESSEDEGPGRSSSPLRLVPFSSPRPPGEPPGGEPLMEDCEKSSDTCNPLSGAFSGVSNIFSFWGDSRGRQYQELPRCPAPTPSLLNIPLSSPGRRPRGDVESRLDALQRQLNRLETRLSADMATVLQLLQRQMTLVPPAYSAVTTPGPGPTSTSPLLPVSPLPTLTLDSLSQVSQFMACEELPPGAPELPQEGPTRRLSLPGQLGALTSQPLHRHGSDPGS
Sequence of Glucocorticoid receptor (Homo sapiens) (P04150 whole entry, looked up): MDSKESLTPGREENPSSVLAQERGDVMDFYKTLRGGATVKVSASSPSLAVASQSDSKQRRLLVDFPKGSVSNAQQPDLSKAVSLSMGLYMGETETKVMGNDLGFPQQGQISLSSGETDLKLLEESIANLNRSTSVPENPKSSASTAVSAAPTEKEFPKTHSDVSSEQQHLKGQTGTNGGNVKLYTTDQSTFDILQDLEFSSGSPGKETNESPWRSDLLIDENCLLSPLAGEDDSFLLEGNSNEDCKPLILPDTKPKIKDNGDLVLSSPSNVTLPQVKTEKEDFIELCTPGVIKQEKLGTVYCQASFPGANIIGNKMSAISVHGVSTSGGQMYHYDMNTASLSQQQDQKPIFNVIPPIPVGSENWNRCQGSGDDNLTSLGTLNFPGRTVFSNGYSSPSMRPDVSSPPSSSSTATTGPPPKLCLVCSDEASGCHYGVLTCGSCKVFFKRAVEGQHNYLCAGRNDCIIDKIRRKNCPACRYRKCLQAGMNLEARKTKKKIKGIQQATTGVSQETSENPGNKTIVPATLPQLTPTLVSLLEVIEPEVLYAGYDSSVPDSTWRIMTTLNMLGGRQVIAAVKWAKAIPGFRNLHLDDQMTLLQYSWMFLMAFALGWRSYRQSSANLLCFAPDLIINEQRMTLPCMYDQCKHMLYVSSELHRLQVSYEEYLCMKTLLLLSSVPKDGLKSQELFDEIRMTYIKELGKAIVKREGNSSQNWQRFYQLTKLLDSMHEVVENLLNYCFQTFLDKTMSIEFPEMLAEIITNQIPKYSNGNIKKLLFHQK

In the case of `COc1ccc2[nH]cc(CCNC(C)=O)c2c1`, the activation in test [1] was -4.76% (inactive) and 1.7% (inactive) and -3.63% (inactive). Also, the Potency entry in [2], in test [6], in test [14], in test [15], in [16] and in [17] was “inactive” throughout. The Potency entry in [18] and in [19] was “inactive” in each case. Moreover, the max response is 14.8% and 21.6% and 4.95% in [3]; 4.26% and -2.38% and 20.7% in [9]; 15.5% and 6.29% and -2.26% in [11]; 0.955% (inactive) and -6.07% (inactive) and -2.21% (inactive) in test [12]. In addition, the outcome in test [4], in test [5], in test [7], in test [8] and in [10] was inactive. In addition, the activity change % (negative = inhibition) in test [13] was -14% (inactive) and 1.14% (inactive) and 10.4% (inactive).
Turning to `Clc1ccc(C(c2ccccc2Cl)C(Cl)Cl)cc1` (configuration not stated), in [1], the activation was -3.98% (inactive). For the same molecule, in test [3], the max response was -16.9%. In addition, the result in test [4] was inactive. The activity change % (negative = inhibition) in test [13] was -34.3% (inactive). In [14], the Potency was 31.6 µM (active) and 10 µM (active) and 5.62 µM (active). The Potency result in test [15], in [16], in [18] and in test [19] was “inactive” in each case.
Regarding `CCOC(=O)C(C)(C)Oc1ccc(Cl)cc1`, the activation in [1] is -5.3% (inactive). Besides, the Potency result in [2], in test [6], in test [14], in [15], in [16] and in test [17] was “inactive” each time. Moreover, the Potency result in test [20], in test [18] and in test [19] was “inactive” in each case. For the same molecule, the max response is -15.2% in test [3], -9.24% in test [9], -5.41% in [11] and 3.43% (inactive) in test [12]. Also, the result in test [4], in test [5], in test [7], in test [8] and in test [10] was inactive. Also, the activity change % (negative = inhibition) in [13] was 7.19% (inactive).
Take `O=c1[nH]cc(F)c(=O)[nH]1`: the Potency entry in test [2], in test [14], in [15], in [16], in [18] and in test [19] was “inactive” each time. The outcome in test [7], in test [8] and in test [10] was inactive. The max response is -12.4% in test [9], -11.8% in test [11] and 17.9% (inactive) in test [12].
On to `CC(C)C(=O)Nc1ccc([N+](=O)[O-])c(C(F)(F)F)c1`, for which the result in test [5] was inactive. Moreover, the Potency entry in test [6], in test [14], in [15], in [16], in test [18] and in [19] was “inactive” throughout. The max response was 2.09% and 2.52% in [11]; -17.5% (inactive) and 1.97% (inactive) in test [12]. Also, the activity change % (negative = inhibition) in test [13] is -0.269% (inactive) and 16% (inactive).
With `Cn1cnc2c1c(=O)[nH]c(=O)n2C`, in [1], the activation is -4.06% (inactive). Besides, the Potency result in [2], in [6], in test [15], in [16], in test [17] and in test [20] was “inactive” each time. In addition, the Potency entry in [18] and in [19] was “inactive” in each case. For the same molecule, the results for the max response in test [3], in test [11] and in test [12] were -1.33%, -0.801% and -5.33% (inactive), respectively. Also, the result in [4], in test [5], in test [7] and in test [8] was inactive. Further, the activity change % (negative = inhibition) in test [13] is 8.64% (inactive).
